SMILES strings stand for the structures. About 540 (0.36%) of roughly 150,000 compounds showed an effect of 50% or more. This excerpt belongs to a sample that is enriched for strong results.

The assay deals with Plasmodium falciparum. In words: Primary screen in NF54 nanoGlo assay, in single point, at 2uM, 72h; a lower Z score goes with more inhibition. The format is functional, Erythrocyte. The note with it: timepoint 72 hour.
For the compound `Nc1cc(-c2cc(O)cc(CC[C@H]3CCCCN3)c2)ccn1`, the “% Inhibition” value is given as 9% and the Z score is -1.53.
Taken in the same sequence, the figures for `CCC(C)CS(=O)(=O)NC(C)C1CC1` (centres undefined) were -4% and 0.39.
For `Nc1nc(N2CCN(c3ccc(F)c(Cl)c3)CC2)cc([C@H]2C[C@@H](N)C2)n1`, the “% Inhibition” value is reported as 49% and the Z score is -3.16.
Taken in the same sequence, the figures for `COc1cc(=O)n2c(c1C(=O)NC1CCN(Cc3ccccc3)CC1)CCCCC2` were -8% and 0.91.
For `CC[C@H]1CN2C=NC(N3CCN(C(=O)Nc4cc(F)cc(F)c4)CC3)=CC2=N1`, in that order: 68% and -4.25.
Taken in the same sequence, the figures for `CCOc1ccc2c(n1)CCN(C(=O)c1ccsc1)C2` were 36% and 1.41.
As to `Cc1ncsc1Cn1ccn2nc(C(F)(F)F)cc2c1=O`, the “% Inhibition” value is given as 15% and the Z score came out at -1.93.
In the case of `C=C(C)C(=O)Nc1ccc(Cc2ccc(NC(=O)C(=C)C)c(O)c2)cc1O`, the “% Inhibition” value was 0% and the Z score turned out to be -0.04.
Taken in the same sequence, the figures for `Cc1c(-c2nn(-c3nc(C4CC4)cc(C(F)(F)F)n3)c(-c3cnn(C)c3C)c2Cl)cnn1C` were 76% and -8.32.
Turning to `COc1ccc([C@@H](CC(=O)NCc2ccc(F)cc2)c2c[nH]c3ccccc23)c(OC)c1`, the “% Inhibition” value was 3% and the Z score is -0.42.
Taken in the same sequence, the figures for `Nc1nc(C2CC(N)C2)cc(N2CCC(Oc3ccccc3Cl)CC2)n1` (centres undefined) were 50% and -7.79.
In the case of `Cn1cnc2c1CCN(C[C@H](O)c1ccccc1Cl)C2`, the “% Inhibition” value is on record as 0% and the Z score was 0.04.
Taken in the same sequence, the figures for `COc1ccc(C2=C[C@@H](c3cccc(OC)c3)n3ncc(C(=O)Nc4ccccc4)c3N2)cc1` were 6% and -0.59.
In the case of `COc1ccc(Cl)cc1N(Cc1ccccc1)Cc1ccccc1`, the “% Inhibition” value turned out to be -2% and the Z score was 0.32.
Consider `COc1cccc(NC(=O)Nc2ccc3c(c2)CN(CCc2ccc(OC)c(OC)c2)C(=O)[C@H](C)O3)c1`, for which the “% Inhibition” value is 0% and the Z score is listed as -0.08.
Taken in the same sequence, the figures for `CCNC(=O)N[C@H]1CCN(C2CCCCCC2)C1` were 1% and -0.09.
Taken in the same sequence, the figures for `CCNCc1cccc(Cl)c1Cl` were 4% and -0.5.
In the case of `Cc1cccc2c(-c3cc(N)nc(N)n3)c[nH]c12`, the “% Inhibition” value came to 85% and the Z score is given as -9.19.
As for `COc1cc(C(=O)Nc2nc(C)nn2C)ccc1Cl`, the “% Inhibition” value was -9% and the Z score came out at 1.22.
For the compound `Cc1cc(C)n2c(C(=O)NCCNS(=O)(=O)c3ccc(Cl)cc3)nnc2n1`, the “% Inhibition” value is reported as -9% and the Z score is on record as 1.16.
For the compound `O=C1Nc2ccc(F)cc2C12CCNC2c1ccc2c(c1)OCCO2` (centres undefined), the “% Inhibition” value came to 31% and the Z score is -3.54.
Taken in the same sequence, the figures for `CC[n+]1c(/C=C/N(C)c2ccccc2)oc2ccc(-c3ccccc3)cc21` were 88% and -9.92.
Take `Cc1cn2nc(C(=O)NCCc3ccccc3)cc2c(=O)[nH]1`: the “% Inhibition” value stood at 3% and the Z score is -0.45.
Turning to `CCOc1cc(CN2CC[S+]([O-])CC2)ccc1OC`, the “% Inhibition” value is 6% and the Z score is reported as -1.1.
Take `CCc1cc(=O)[nH]c(-n2nc(C3CC3)cc2NC(=O)C2CCCCC2)n1`: the “% Inhibition” value is 86% and the Z score is on record as -14.68.
For `C[C@H](NCc1ccccc1CN1CCOCC1)C(=O)Nc1cccc2ccccc12`, in that order: -7% and 1.29.
As to `Cc1noc(C)c1C(=O)N1CCC[C@H](Oc2ncc(Cl)cn2)C1`, the “% Inhibition” value is -3% and the Z score came out at 0.45.
For `COc1ccc(-c2c(-c3cccc(OC)c3)[nH]c3c2c(=O)[nH]c(=O)n3C)cc1`, in that order: 90% and -8.97.
In the case of `CNc1snc(C)c1C(=O)N1CCN(Cc2ccc(-c3cccc(F)c3)s2)CC1`, the “% Inhibition” value is 2% and the Z score was -0.21.
`Cc1ccsc1CN(CCN1CCOCC1)[C@H]1CCCNC1`: the “% Inhibition” value is recorded as -5% and the Z score is recorded as 0.7.
Take `CC1=C(C(=O)N2C[C@H]3CC=CC[C@H]3C2)C(C)NC(=O)N1` (some centres undefined): the “% Inhibition” value stood at -13% and the Z score is 2.39.
For `O=S(=O)(c1ccc2c(c1)OCCO2)N1CC[C@H](Oc2ccncc2Cl)C1`, the “% Inhibition” value is -7% and the Z score is recorded as 1.4.
`Cc1cc(C)cc(N(CCC#N)C(=O)CN2CCC[C@H]2c2ccc3c(c2)OCCCO3)c1`: the “% Inhibition” value was -2% and the Z score came to 0.18.
For `Cc1cnc(C2CCOCC2)n1CC1CCN(C(=O)c2cccs2)CC1`, in that order: -4% and 0.55.
For the compound `O=C1NC(=O)c2ccc3c4c(ccc1c24)C(=O)N(c1ccccc1)C3=O`, the “% Inhibition” value amounted to 73% and the Z score is on record as -8.98.
For `Cc1cccnc1[C@H](C)NC(=O)CNC(=O)N(C)C`, in that order: -9% and 1.68.
Consider `Cc1cc(NC(=O)c2ccc(Cl)c(F)c2)nc(=O)[nH]1`, for which the “% Inhibition” value is -4% and the Z score is on record as 0.38.
For `COc1ccc(-c2cn3cc(-c4ccccc4)c4c3n2CCCC4)cc1`, the “% Inhibition” value was -8% and the Z score is reported as 1.46.
In the case of `COc1ccc(CC(=O)N2C3COCC2C3)nc1`, the “% Inhibition” value came to 33% and the Z score is -3.69.
For `Cc1cc(C(=O)N[C@@H]2COC(C)(C)C2)n(C2CCOCC2)n1`, in that order: 3% and -0.34.
Turning to `CCC(=O)N1CCC(NCc2csc3ccccc23)C(CC)C1` (centres undefined), the “% Inhibition” value is reported as -13% and the Z score came out at 1.94.
For the compound `CC(C)[C@H](NC(=O)c1cc(O)ccn1)C(=O)NC1CCCCC1`, the “% Inhibition” value was determined as -5% and the Z score is listed as 0.48.
On to `c1ccc(COC[C@H](Nc2ncnc3ccccc23)c2ccccc2)cc1`, for which the “% Inhibition” value came out at -12% and the Z score was 1.08.
For `CC[N+](CC)(CC(=O)OC1CC2CCC1(C)C2(C)C)CC(=O)OC1CC2CCC1(C)C2(C)C` (centres undefined), in that order: 77% and -8.45.
For `Cc1cc(O)nc([C@H](C)N(C)CC2CCOCC2)n1`, the “% Inhibition” value is given as -12% and the Z score was found to be 1.59.
Take `Cc1ccc(C)c(NC(=O)c2c(Oc3ccc(F)cc3)nc(C)c(Cl)c2C)c1`: the “% Inhibition” value was -8% and the Z score turned out to be 1.01.
`Cc1c([C@H](C)NCc2cncnc2)oc2ccccc12`: the “% Inhibition” value is -15% and the Z score is 1.68.
For `COc1ccc(-c2cc(N3CC[C@H](NC(=O)c4ccc(C)cc4)C3)[nH]n2)cc1`, in that order: -10% and 1.05.
For `Cc1ccc(N2CCC(NCCCn3cccn3)CC2)cc1Cl`, in that order: -5% and 0.81.
For the compound `COc1cc(CNCCCN2CCOCC2)ccc1OCc1ccc(Cl)cc1`, the “% Inhibition” value is recorded as 50% and the Z score was -4.4.
For `O=C(Nc1cnc(-n2ccnc2)nc1)c1ccc(F)cc1`, in that order: -18% and 2.84.
Consider `Cc1cccc(C(NC(=O)[C@@H]2CCCO2)C(F)(F)F)c1` (some centres undefined), for which the “% Inhibition” value is listed as -6% and the Z score was determined as 0.81.
For `Cc1ccsc1CN(Cc1cccnc1)CC(C)C`, in that order: -9% and 0.87.
Take `Cc1nc2cc(NC(=O)c3ccccn3)ccc2o1`: the “% Inhibition” value is 11% and the Z score amounted to -1.99.
On to `O=C(Nc1ccnn1C1CCC1)c1ccc(-c2cn[nH]c2)cn1`, for which the “% Inhibition” value came out at -10% and the Z score was 1.42.
Regarding `CCOC(=O)c1nc(NCC2CCN(Cc3ccccc3F)CC2)c2ccccc2n1`, the “% Inhibition” value is listed as -6% and the Z score came to 1.09.
Taken in the same sequence, the figures for `CCN1CCOC(C(=O)N2CCCC(COc3ccccc3)C2)C1` (centres undefined) were -11% and 1.91.
Taken in the same sequence, the figures for `CC(NCC1COC(C)(C)O1)c1cc(Cl)c(N)c(Cl)c1` (centres undefined) were 2% and -0.28.
Taken in the same sequence, the figures for `O=C(NCCOc1ccccc1)c1ccc(C(=O)NCCOc2ccccc2)s1` were 56% and -0.3.
Turning to `Cc1ccc2[nH]c3c(c2c1)CN(C)CCC3`, the “% Inhibition” value is given as 4% and the Z score was determined as -0.52.
For `CCC1CN(C(=O)NCc2cc(OC)no2)CC(C)O1` (centres undefined), the “% Inhibition” value is -11% and the Z score is recorded as 2.2.
For `CN(CCCn1ccnc1)C(=O)c1ccnc(N(C)C)c1`, in that order: -12% and 1.13.
For `O=C(c1ccc(F)cc1)N1CCC(N2CCS(=O)(=O)CC2)CC1`, in that order: -12% and 1.04.
For `CC(C)(C)OC(=O)N1CC2CC1C2C(=O)NCC1CCCO1` (centres undefined), in that order: 14% and -1.67.
As to `CN(CC(=O)NCCCc1ccco1)c1nnc(N2CCCC2=O)s1`, the “% Inhibition” value amounted to -11% and the Z score is recorded as 2.07.
Taken in the same sequence, the figures for `CCS(=O)(=O)C1CCN(Cc2cn(-c3ccc(F)c(Cl)c3)nn2)CC1` were 8% and -0.85.
Taken in the same sequence, the figures for `CC1CC(N)CCN1C(=O)c1cccc(-c2noc(C3CC3)n2)c1` (centres undefined) were 56% and 0.5.
Regarding `COc1ccccc1N1CCN(C(=O)c2nnn(-c3ccccc3Cl)c2-c2cccnc2)CC1`, the “% Inhibition” value is listed as 50% and the Z score was -6.51.
For `CN1CCC(Oc2cc(NC(=O)c3cscn3)ccn2)CC1`, in that order: -16% and 1.85.
Turning to `O=C(Nc1cc(-c2onc3c2CCCC3)cc(C(F)(F)F)c1)c1cncc(Br)c1`, the “% Inhibition” value is 96% and the Z score is -8.79.
For the compound `CCc1ccc(-c2cc3n(n2)C[C@@](C)(C(=O)NC2CCCCCC2)N(c2ccc(F)cc2)C3=O)cc1`, the “% Inhibition” value is 0% and the Z score is listed as 0.02.
For `CC1(C(=O)N2CC3CCCCC3C2)CCCC1` (centres undefined), in that order: -24% and 2.4.
For the compound `Cc1ccc(NC(=O)Cc2nnc(-c3cnccn3)o2)c(Cl)c1`, the “% Inhibition” value is given as -12% and the Z score worked out at 1.25.
For the compound `c1nc(NCCC2CCCCC2)c2cnoc2n1`, the “% Inhibition” value was 7% and the Z score stood at -0.88.
As for `O=C(Cn1cc(S(=O)(=O)N2CCOCC2)ccc1=O)Nc1ccc(F)cc1Cl`, the “% Inhibition” value turned out to be 4% and the Z score was -0.76.
For `O=C(c1nc2ccccc2[nH]1)N1CCN(c2ccccc2F)CC1`, in that order: -1% and 0.23.
For `COCCN1CCC(CN(Cc2ccncc2)Cc2cc(C)c(C)o2)CC1`, in that order: -30% and 4.08.
On to `CCn1nnc2cc(C(=O)N3CCN(C(c4ccccc4)c4ccccc4)CC3)ccc21`, for which the “% Inhibition” value is recorded as 32% and the Z score stood at -3.63.
On to `COc1ccc(C(=O)N2c3ncnn3C(c3ccccc3)CC2c2ccc(C)cc2)cc1OC` (centres undefined), for which the “% Inhibition” value is given as 76% and the Z score was -10.75.
For `CCc1c(C(=O)N2CCC(c3ccnn3CCO)CC2)cnn1-c1cccc(Cl)c1`, in that order: -3% and 0.24.
For `CC(C)(C)OC(=O)N1CC(OC(=O)CC2(CS(C)(=O)=O)CC2)C1`, in that order: -13% and 1.78.
For `CCOC(=O)N1CCC(NC(=O)c2coc(NC(=O)Cc3c(C)noc3C)n2)CC1`, in that order: 18% and -2.53.

Source of the values: ChEMBL document CHEMBL4888484, “Replenishing the malaria drug discovery pipeline: Screening and hit evaluation of the MMV Hit Generation Library 1 (HGL1) against asexual blood stage Plasmodium falciparum ,using a nano luciferase reporter read-out” (2022).
